SMILES strings stand for the structures. The panel holds about 83,000 compounds, 20% with a hit somewhere; the sample as a whole holds those more often.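 For each line, cells grew in 96-well plates with the test compound present at a single concentration for 48 hours.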 The source made the active and inactive calls. How the source made its calls: active means growth percent below 10; inactive means the rest.

One assay deals with 786-0 renal. Kind of assay: NCI-60 one-dose screen, 48 h (100 = growth as untreated, 0 = no growth, -100 = all killed). The following applies: 10 µM unless noted.
For the molecule `COc1cc(C(=O)Nc2cc3c(cc2Oc2cc(C)cc(C)c2)C(=O)N(C)[C@@H](CC(=O)N(C)O)C(=O)N3)c(Br)c(OC)c1OC`, the growth was -38.5% (active).
Turning to `COc1cc2cc(CN3CCN(c4nccc(-c5ccc6ccccc6c5)n4)CC3)c(=O)[nH]c2cc1OC`, the growth is 32.7% (inactive).
The same measure, in the same setting: the figure for `N#C/C(=C\c1c(-c2ccccc2)[nH]c2ccccc12)C(=O)c1ccc(Cl)cc1` is 44.6% (inactive); for `NS(=O)(=O)c1ccc(CCn2c(SCC(=O)c3ccc(Cl)cc3)nc3ccccc3c2=O)cc1` it is 92.4% (inactive); for `CC(C)(C)c1ccc(NS(=O)(=O)c2ccc3nc(NC(=O)c4cnccn4)[nH]c3c2)cc1` it is 30% (inactive).
In the case of `CCCCCN1C=C/C(=C\C(=O)N(C)c2ccc(OC(F)(F)F)cc2)c2ccccc21`, the growth is 99.4% (inactive).
On the same count and under the same terms, the figure for `CCc1c2c(nc3ccc(OCc4ccc(B(O)O)cc4)cc13)-c1cc3c(c(=O)n1C2)COC(=O)[C@]3(O)CC` is -13.7% (active).
Still for that read-out and setting: the figure for `COc1cccc(C(=O)NNc2nc(Cl)nc(N3CCN(C(c4ccccc4)c4ccccc4)CC3)n2)c1` is 82% (inactive); for `COc1cccc(/C=N/NC(=O)c2cnn3c2NC(c2ccccc2)C3)c1Oc1ccccc1` (stereo not drawn) it is 79.8% (inactive); for `COc1ccc(/C=C/C(=O)Nc2cc(/C=C\c3cc(OC)c(OC)c(OC)c3)cc(OC)c2OC)cc1OC` it is 23% (inactive).
On to `COc1cc2oc(-c3cccc(C(=O)Nc4ccc5c(c4)OCO5)c3)cc(=O)c2c(O)c1OC`, for which the growth is 64.3% (inactive).
The same measure, in the same setting: the figure for `Nc1c(S(=O)(=O)O)cc2c3c(cccc13)C(=O)OC2=O` is 102% (inactive); for `O=C1Nc2ccccc2/C1=C\c1c(-c2ccccc2)nc2ccccn12` it is 58.7% (inactive); for `COc1ccc(-c2[nH][nH]c(=O)c2-c2nc3ccccc3s2)cc1` it is 100% (inactive).
On the same count and under the same terms, then `Cc1ccc(-c2csc(NC(=O)CSc3nc(-c4ccccc4)cc(=O)[nH]3)n2)cc1`, with 104% (inactive); and `Oc1cccc(CCc2ccc(Oc3cc(CCc4cccc(O)c4)cc(O)c3O)cc2)c1`, with 92.8% (inactive).
On the same count and under the same terms, the figure for `CCOc1cccc(-c2nc(N)nc(Nc3ccccc3SSc3ccccc3Nc3nc(N)nc(-c4cccc(OCC)c4)n3)n2)c1` is 84.9% (inactive).
Turning to `Nc1n[nH]c2cccc(C#Cc3cccc(C(=O)Nc4cccc(C(F)(F)F)c4)c3)c12`, the growth was 90.6% (inactive).
Take `O=C(Nc1ccc(Cl)cc1)c1cc(NCc2cc(O)ccc2O)ccc1O`: the growth is 95.6% (inactive).
Still for that read-out and setting: then `COc1cc(/C=C2\COc3ccc(-c4ccccc4)cc3C2=O)cc(OC)c1`, with 89.3% (inactive).
Same read-out and setting: the figure for `Cc1c(C(=O)NCCC(=O)NO)sc2ncnc(Nc3ccc(NC(=O)Nc4cccc(C(F)(F)F)c4)cc3)c12` is 116% (inactive); for `Cc1cc(C)c(S(=O)(=O)Oc2ccccc2[N+](=O)[O-])c(C)c1` it is 33% (inactive).
On the same count and under the same terms, the figure for `CCCC/C=N/NC(=S)NCc1ccccc1` is 102% (inactive).
`O=C(Nc1ccc(-c2ccc3c(c2)NC(=O)/C3=C\c2ccc[nH]2)cc1)NC1CC1`: the growth is 110% (inactive).
On the same count and under the same terms, then `NCCCCCCNc1cc(-c2cccc(OC(F)(F)F)c2)nc2ccc(N3CCCC3)cc12`, with -65.2% (active).

The test system of another assay is COLO 205 colon. The assay is described as above. The following applies: 10 µM unless noted.
Consider `O=S(=O)(Nc1ccc(-n2cnc3cc(-c4ccc(O)cc4)ccc32)cc1)c1ccccc1`, for which the growth was 136% (inactive).
Consider `O=S(=O)(NCCNc1nccc(-c2c(-c3cccc(O)c3)nc3occn23)n1)c1ccc(Cl)cc1`, for which the growth was 32.7% (inactive).
Same read-out and setting: the figure for `COc1cc(C2=NN(C(C)=O)C(c3cc(OC)c(OC)c(OC)c3)C2)ccc1O` (stereo not drawn) is -17.2% (active); for `N/C(=N\C(N)=N\c1nc2ccccc2s1)c1cccc(Cl)c1` it is 101% (inactive); for `C=C(C)[C@@H]1CC[C@]2(C(=O)N3CCN(C)CC3)CC[C@]3(C)[C@H](CC[C@@H]4[C@@]5(C)CC[C@H](OCCC#N)C(C)(C)[C@@H]5CC[C@]43C)[C@@H]12` it is 50.3% (inactive).
Same read-out and setting: then `O=C(/C=C(O)/C=C/c1ccc(SC(F)(F)F)cc1)/C=C/c1ccc(SC(F)(F)F)cc1`, with 114% (inactive).
Still for that read-out and setting: then `COc1cc(/C(C)=C(\c2ccc(Cl)cc2)c2ccc(OCCN(C)C)cc2)ccc1F`, with -33.8% (active); and `COc1cc2oc(-c3cccc(C(=O)Nc4ccc(Cl)cc4)c3)cc(=O)c2c(O)c1OC`, with 74% (inactive).
Regarding `COc1ccc2nc(-c3ccc(-c4noc(-c5cc(OC)c(OC)c(OC)c5)n4)cc3)[nH]c2c1`, the growth was 78.4% (inactive).
On the same count and under the same terms, the figure for `COC1=CC(=O)c2ccccc2C1=O` is 117% (inactive).
The same measure, in the same setting: the figure for `CC(=O)Nc1cccc(-c2ccc3c(c2)NC(=O)/C3=C\c2ccc[nH]2)c1` is 38.8% (inactive); for `COc1c(Cl)c2c(c(OC)c1OC)-c1ccc(SC)c(=O)cc1[C@@H](NC(=O)OCC(F)(F)F)CC2` it is -0.15% (active); for `COc1cc(/C=N/NC(=O)c2cnn3c2NC(c2ccccc2)C3)ccc1Oc1ccccc1` (stereo not drawn) it is 24.9% (inactive).
The same measure, in the same setting: then `COc1cc(C(=O)Nc2cc3c(cc2Oc2cc(C)cc(C)c2)C(=O)N(C)[C@@H](CC(=O)N(C)O)C(=O)N3)c(Br)c(OC)c1OC`, with -17.9% (active); and `COc1cc2cc(CN3CCN(c4nccc(-c5ccc6ccccc6c5)n4)CC3)c(=O)[nH]c2cc1OC`, with 80% (inactive); and `N#C/C(=C\c1c(-c2ccccc2)[nH]c2ccccc12)C(=O)c1ccc(Cl)cc1`, with 41.6% (inactive).
As for `NS(=O)(=O)c1ccc(CCn2c(SCC(=O)c3ccc(Cl)cc3)nc3ccccc3c2=O)cc1`, the growth is 113% (inactive).
Same read-out and setting: then `CC(C)(C)c1ccc(NS(=O)(=O)c2ccc3nc(NC(=O)c4cnccn4)[nH]c3c2)cc1`, with 21.7% (inactive); and `CCCCCN1C=C/C(=C\C(=O)N(C)c2ccc(OC(F)(F)F)cc2)c2ccccc21`, with 104% (inactive).
On the same count and under the same terms, then `CCc1c2c(nc3ccc(OCc4ccc(B(O)O)cc4)cc13)-c1cc3c(c(=O)n1C2)COC(=O)[C@]3(O)CC`, with 13.6% (inactive); and `COc1cccc(C(=O)NNc2nc(Cl)nc(N3CCN(C(c4ccccc4)c4ccccc4)CC3)n2)c1`, with 76.6% (inactive).
As to `COc1cccc(/C=N/NC(=O)c2cnn3c2NC(c2ccccc2)C3)c1Oc1ccccc1` (stereo not drawn), the growth is 79.6% (inactive).
On the same count and under the same terms, then `COc1ccc(/C=C/C(=O)Nc2cc(/C=C\c3cc(OC)c(OC)c(OC)c3)cc(OC)c2OC)cc1OC`, with 11.2% (inactive).
In the case of `COc1cc2oc(-c3cccc(C(=O)Nc4ccc5c(c4)OCO5)c3)cc(=O)c2c(O)c1OC`, the growth was 94.8% (inactive).
`Nc1c(S(=O)(=O)O)cc2c3c(cccc13)C(=O)OC2=O`: the growth is 111% (inactive).
The same measure, in the same setting: then `O=C1Nc2ccccc2/C1=C\c1c(-c2ccccc2)nc2ccccn12`, with 31% (inactive); and `COc1ccc(-c2[nH][nH]c(=O)c2-c2nc3ccccc3s2)cc1`, with 112% (inactive).
Still for that read-out and setting: the figure for `Cc1ccc(-c2csc(NC(=O)CSc3nc(-c4ccccc4)cc(=O)[nH]3)n2)cc1` is 109% (inactive); for `Oc1cccc(CCc2ccc(Oc3cc(CCc4cccc(O)c4)cc(O)c3O)cc2)c1` it is 111% (inactive); for `CCOc1cccc(-c2nc(N)nc(Nc3ccccc3SSc3ccccc3Nc3nc(N)nc(-c4cccc(OCC)c4)n3)n2)c1` it is 109% (inactive).
On the same count and under the same terms, then `Nc1n[nH]c2cccc(C#Cc3cccc(C(=O)Nc4cccc(C(F)(F)F)c4)c3)c12`, with 49.8% (inactive).
`O=C(Nc1ccc(Cl)cc1)c1cc(NCc2cc(O)ccc2O)ccc1O`: the growth is 105% (inactive).
As to `COc1cc(/C=C2\COc3ccc(-c4ccccc4)cc3C2=O)cc(OC)c1`, the growth was 107% (inactive).
Still for that read-out and setting: then `Cc1c(C(=O)NCCC(=O)NO)sc2ncnc(Nc3ccc(NC(=O)Nc4cccc(C(F)(F)F)c4)cc3)c12`, with 113% (inactive).
As for `Cc1cc(C)c(S(=O)(=O)Oc2ccccc2[N+](=O)[O-])c(C)c1`, the growth was 22.9% (inactive).
The same measure, in the same setting: then `CCCC/C=N/NC(=S)NCc1ccccc1`, with 100% (inactive); and `O=C(Nc1ccc(-c2ccc3c(c2)NC(=O)/C3=C\c2ccc[nH]2)cc1)NC1CC1`, with 115% (inactive); and `NCCCCCCNc1cc(-c2cccc(OC(F)(F)F)c2)nc2ccc(N3CCCC3)cc12`, with -62.1% (active).

The record behind these values is PubChem BioAssay (NCI).
